Laboratory results: PMC4336329 (PLoS ONE, 2015)
Among all 310,000 compounds or so, about 14,000 (4.5%) showed an effect of 50% or more. The effect is printed as a negative number. Shown is part of a subset that was picked to be rich in strong results.

Target: human ether-à-go-go-related gene (hERG) potassium channel (human, UniProt Q12809)
Test: primary screen, population patch clamp on CHO cells stably expressing hERG; higher = less effect of the substance
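Note: peak tail current of the secondary pulse compared with the same well before compound.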

Chain of human ether-à-go-go-related gene (hERG) potassium channel (Q12809 whole entry, looked up): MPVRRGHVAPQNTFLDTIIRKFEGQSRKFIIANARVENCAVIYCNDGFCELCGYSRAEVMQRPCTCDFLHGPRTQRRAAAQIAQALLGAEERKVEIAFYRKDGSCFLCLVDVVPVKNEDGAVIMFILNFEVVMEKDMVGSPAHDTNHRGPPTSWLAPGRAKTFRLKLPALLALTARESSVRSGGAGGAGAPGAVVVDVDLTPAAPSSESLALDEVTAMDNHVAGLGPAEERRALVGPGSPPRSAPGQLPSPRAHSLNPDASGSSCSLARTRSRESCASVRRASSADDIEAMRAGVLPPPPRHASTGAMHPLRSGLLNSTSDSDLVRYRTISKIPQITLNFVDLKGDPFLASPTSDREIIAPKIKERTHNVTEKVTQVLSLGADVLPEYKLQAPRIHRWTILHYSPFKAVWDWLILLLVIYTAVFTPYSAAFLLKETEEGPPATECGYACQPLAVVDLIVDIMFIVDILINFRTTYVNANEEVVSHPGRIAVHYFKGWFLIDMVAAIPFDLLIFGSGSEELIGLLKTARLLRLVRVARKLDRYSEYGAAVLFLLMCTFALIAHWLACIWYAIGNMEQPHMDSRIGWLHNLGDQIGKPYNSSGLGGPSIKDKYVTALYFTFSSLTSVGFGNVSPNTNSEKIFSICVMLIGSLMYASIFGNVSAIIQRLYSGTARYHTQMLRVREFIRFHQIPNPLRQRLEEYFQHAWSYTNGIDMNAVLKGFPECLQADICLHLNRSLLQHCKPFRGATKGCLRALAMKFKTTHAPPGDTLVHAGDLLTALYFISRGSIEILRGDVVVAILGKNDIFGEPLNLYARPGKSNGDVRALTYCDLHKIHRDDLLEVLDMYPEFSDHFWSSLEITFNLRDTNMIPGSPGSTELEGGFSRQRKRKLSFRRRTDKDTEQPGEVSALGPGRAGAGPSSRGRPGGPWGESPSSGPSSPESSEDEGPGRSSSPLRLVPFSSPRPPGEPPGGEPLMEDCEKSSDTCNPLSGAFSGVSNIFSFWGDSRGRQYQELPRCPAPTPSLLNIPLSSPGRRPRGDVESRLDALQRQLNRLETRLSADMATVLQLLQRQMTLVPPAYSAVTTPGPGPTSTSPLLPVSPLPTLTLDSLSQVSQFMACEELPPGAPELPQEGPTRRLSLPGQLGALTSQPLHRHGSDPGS

In order of rising “hERG current change (%, negative = inhibition) at 10uM” value:
1. COc1ccccc1C(=O)Nc1ccc(S(=O)(=O)N2CCc3ccccc32)cc1  -77%
2. O=C(CN1CCN(C(=O)C2COc3ccccc3O2)CC1)Nc1ccc(F)cc1 (stereo not shown)  -75.7%
3. CN(Cc1ccc(-n2cccn2)cc1)Cc1cn(C)nc1-c1ccccc1F  -74.9%
4. O=C(CN1CCN(C(=O)C2COc3ccccc3O2)CC1)Nc1ccccc1 (stereo not shown)  -66.2%
5. Cn1cc(CNCc2ccc(-n3cccn3)cc2)c(-c2ccccc2F)n1  -62.2%
6. CCOC(=O)C1CCN(C(=O)c2cc(S(=O)(=O)N3CCc4ccccc43)ccc2OC)CC1  -60.3%
7. O=C(CSCc1ccc([N+](=O)[O-])cc1)N/N=C/c1cccnc1  -60.2%
8. CCOC(=O)C1CCN(S(=O)(=O)c2ccc(NC(=O)OC)cc2)CC1  -56.5%
9. CCOC(=O)C1CCN(C(=O)c2cccc(S(=O)(=O)N3CCc4ccccc43)c2)CC1  -56.4%
10. CCOC(=O)C1CCN(S(=O)(=O)c2ccc(C)c(C(=O)NC3CCCCC3)c2)CC1  -55.8%
11. CC1CCCCC1NC(=O)CSc1ccc([N+](=O)[O-])cc1 (stereo not shown)  -52.6%
12. CCOC(=O)N1CCN(C(=O)c2cc(S(=O)(=O)N3CCc4ccccc43)ccc2OC)CC1  -52.1%
13. Cc1ccccc1CSCCNC(=O)CSCc1ccc([N+](=O)[O-])cc1  -51.3%
14. CCOC(=O)C1CCN(C(=O)c2cc(S(=O)(=O)N3CCCCCC3)ccc2OC)CC1  -50.8%
15. CCOC(=O)C1CCN(S(=O)(=O)c2ccc(CNC(=O)c3ccccc3)s2)CC1  -50.3%
16. CCOC(=O)C1CCN(C(=O)c2cc(S(=O)(=O)N3CCOCC3)c(Cl)cc2Cl)CC1  -50.1%
17. O=C(CSCc1ccc([N+](=O)[O-])cc1)N/N=C/c1ccncc1  -49.1%
18. O=C(C1COc2ccccc2O1)N1CCN(c2ccc(F)cc2)CC1 (stereo not shown)  -40.7%
19. Cn1cc(CNCCCn2ncc3ccccc32)c(-c2ccccc2F)n1  -36.3%
20. CCOC(=O)C1CCN(C(=O)c2cccc(S(=O)(=O)N3c4ccccc4CC3C)c2)CC1 (stereo not shown)  -35.7%
21. CCOC(=O)C1CCN(C(=O)c2ccc(Cl)c(S(=O)(=O)N3CCOCC3)c2)CC1  -32.4%
22. COc1cccc(-n2cc(CNCc3cn(C)nc3-c3ccccc3F)cn2)c1  -19.3%
23. COc1ccc(CNC(=O)C2CCC(CNS(=O)(=O)c3cccs3)CC2)cc1 (stereo not shown)  -18.9%
24. CCOC(=O)C1CCCN(C(=O)c2cc(S(=O)(=O)N3CCCCCC3)ccc2OC)C1 (stereo not shown)  -17.4%
25. O=C(CSc1ccc([N+](=O)[O-])cc1)NCC1CCCCC1  -15%
26. O=C(c1cccc(S(=O)(=O)N2CCc3ccccc32)c1)N1CCc2ccccc2C1  -13%
27. CCOC(=O)C1CCN(S(=O)(=O)c2ccc(OC)c(C(=O)N3CCCCCC3)c2)CC1  -12.5%
28. CCC(c1nnc(SCC(=O)Nc2ccc(C(C)=O)cc2)n1C1CCCCC1)N(C)C (stereo not shown)  -9.96%
29. O=C(Cc1ccc([N+](=O)[O-])cc1)N/N=C/c1cccnc1  -9.63%
30. COc1ccc([N+](=O)[O-])cc1NC(=O)CSCc1ccccc1C  -7.85%
31. CCCn1c(SCc2cc(=O)[nH]c3ccccc23)nc2c1c(=O)n(C)c(=O)n2C  -7.61%
32. CCN1CCN(C(=O)C2COc3ccccc3O2)CC1 (stereo not shown)  -7.48%
33. COc1ccc(S(=O)(=O)N2CCc3ccccc32)cc1C(=O)O  -6.25%
34. COc1c2ccoc2c(OC)c2oc(=O)ccc12  -5.65%
35. CCOc1ccccc1C1C(C#N)=C(N)Oc2cc(N)ccc21 (stereo not shown)  -5.58%
36. Cc1cccn2cc(CNc3ccccc3)nc12  -4.15%
37. COc1cc(C(=O)Nc2ccc(S(=O)(=O)N3CCc4ccccc43)cc2)cc(OC)c1OC  -4.14%
38. O=C(NCC12CC3CC(C1)CC(CNC(=O)N1CCCC1)(C3)C2)N1CCCC1  -3.73%
39. O=C(CSc1nc2ccccc2s1)NCCOc1ccc(Cl)cc1  -3.32%
40. Cc1ccccc1CSCC(=O)NCCSc1ccccn1  -3.24%
41. CCOC(=O)C1CCN(S(=O)(=O)CCNC(=O)c2ccccc2)CC1  -2.78%
42. O=C(CNC(=O)OCc1ccccc1)NC1CCCCCCC1  -2.67%
43. CC(=O)C[C@@H](O)CC(=O)[C@H]1OC(=O)CCCCCCc2ccccc21  -2.65%
44. COc1ccc(S(=O)(=O)N2CCc3ccccc32)cc1C(=O)N1CCN(C=O)CC1  -2.51%
45. O=C1CSC(c2ccc(Cl)c(Cl)c2)N1c1nccs1 (stereo not shown)  -1.93%
46. CCOC(=O)C1CCN(S(=O)(=O)c2ccc(C(=O)OC)cc2)CC1  -1.7%
47. FC(F)(F)c1cnc(Oc2ccccc2-c2nnc(-c3ccc(Cl)cc3)o2)c(Cl)c1  -1.52%
48. Cc1ccc(S(=O)(=O)NC2CC3CCC2C3)cc1 (stereo not shown)  -1.07%
49. CC(C)N(C(=O)CN1CCN(C(=O)C2COc3ccccc3O2)CC1)C(C)C (stereo not shown)  -0.817%
50. OCC[C@H]1C[C@@H](O)[C@H](O)[C@]2(OCc3ccccc32)O1  -0.346%
51. COc1ccc(S(=O)(=O)N2CCc3ccccc32)cc1C(=O)N1CCOCC1  -0.239%
52. CCOC(=O)N1CCN(S(=O)(=O)c2ccc(C)c(C(=O)NC3CCCCC3)c2)CC1  1.42%
53. COc1ccc(NS(=O)(=O)c2ccc(O)c(NC(=O)c3ccc(S(=O)(=O)N4CCCCCC4)cc3)c2)cc1  1.73%
54. C[n+]1cn(Cc2cc(Cl)ccc2OC(F)F)c2ccccc21.[Br-]  2.96%
55. Cc1ccc(S(=O)(=O)NNC(=S)Nc2ccccc2)cc1  3.05%
56. CCOC(=O)C1CCN(S(=O)(=O)c2ccc(C)cc2)CC1  3.36%
57. CCOCCCNC(=O)Cn1cnc2c(cnn2-c2ccc(C)c(C)c2)c1=O  3.91%
58. CC(=O)N1CCOc2ccc(S(=O)(=O)N3CCC(C(=O)NCc4ccc(F)cc4)CC3)cc21  4.09%
59. CCC(C)C(NC(=O)C1CCC(C)CC1)C(=O)NCCc1ccc(S(N)(=O)=O)cc1 (stereo not shown)  4.32%
60. O=C1CCCC/C1=C/NCc1ccc(F)cc1  6.07%
61. CC1CN(C(=O)COC(=O)c2c(Cl)cccc2Cl)CC(C)O1 (stereo not shown)  6.73%
62. CCN(C(=O)COc1ccccc1)C1CCCCC1  7.42%
63. CC1CCCCC1NC(=O)Cn1cc([N+](=O)[O-])ccc1=O (stereo not shown)  7.67%
64. O=C1CC(O)(C(F)(F)F)Oc2c1ccc1ccccc21 (stereo not shown)  7.95%
65. Cc1oc2ncnc(N)c2c1C  8.52%
66. NC(=O)C1CCN(C(=O)c2cc(S(=O)(=O)N3CCOCC3)c(Cl)cc2Cl)CC1  8.61%
67. O=C(Nc1ccc(F)cc1)C1COc2ccccc2O1 (stereo not shown)  9.07%
68. Cc1onc(C(=O)NCc2cccs2)c1[N+](=O)[O-]  9.7%
69. COc1ccc(S(=O)(=O)N2CCc3ccccc32)cc1C(=O)Nc1ccc(C(N)=O)cc1  9.8%
70. CNC(=O)CN1C(=O)c2cccc3cccc1c23  10.3%
71. O=c1[nH]ncn1-c1cccc(C(F)(F)F)c1  10.8%
72. O=C(Nc1cccnc1)c1cc(-c2ccc(F)cc2)on1  10.9%
73. Cc1cccc(C)c1OC1(c2ccccc2)OC(=O)c2ccccc21 (stereo not shown)  10.9%
74. CC1CCCN(c2ccc(F)cc2N)C1.Cl (stereo not shown)  11.2%
75. CC(C)(CO)C(O)C(=O)NCCCO (stereo not shown)  11.5%
76. Cc1ccc(CNC(=O)Nc2ccccc2)n1C  12.3%
77. CCOC(=O)C1CCN(S(=O)(=O)c2ccc(OC)c(C(=O)N3CCCCC3)c2)CC1  12.5%
78. COc1ccc(/C=N/NC(=O)c2ccc3nc[nH]c3c2)c(OC)c1OC  12.9%
79. CCn1ccnc1CN(C)Cc1cn(C)nc1-c1ccccc1F  13.2%
80. Cc1c(NN=C(C#N)C#N)c(=O)n(-c2ccccc2)n1C  13.5%
81. CCOC(=O)c1sc(Nc2ccc(Br)cc2)nc1C  13.7%
82. On1c(-c2ccc(Cl)cc2)nc2ccccc21  13.9%
83. O=C(Cn1c2ccc(F)cc2c2nc3n(c(=O)c21)CCS3)Nc1ccccc1C(F)(F)F  15.6%
84. O=C(N/C(=C\c1ccco1)C(=O)N1CCCC(CO)C1)c1ccccc1 (stereo not shown)  15.6%
85. CN(Cc1cccc(-n2cccn2)c1)Cc1cn(C)nc1-c1ccccc1F  15.9%
86. O=C(Nc1ccccc1)C(O)C(O)C(=O)Nc1ccccc1 (stereo not shown)  16.8%
87. COc1cccc(NC(=O)c2ccc[n+](C)c2)c1.[I-]  18.2%
88. COc1ccc(S(=O)(=O)N(CC(=O)Nc2ccc3c(c2)OCO3)c2ccccc2OC)cc1  18.5%
89. CC(C)=Cc1oc2ccc([N+](=O)[O-])cc2c1N1CC(C)OC(C)C1 (stereo not shown)  18.7%
90. Cc1ccc(S(=O)(=O)N2CCC(C(N)=O)CC2)cc1C(=O)NC1CCCCC1  18.9%
91. CN1CCN(S(=O)(=O)c2ccc(CNC(=O)c3ccccc3)s2)CC1  23.1%
